Reference: PubChem BioAssay (NCI)
Several values for one entry are separate records, joined by “and”; a condition that tells them apart may be missing. Equal entries are not always repeated. This is part of a sample that, as a whole, favours compounds with a hit. Of some 83,000 tested, about 20% had one in any assay.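 The test compound was applied at a single concentration to cells in 96-well plates for 48 hours, and percent growth was recorded.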 A number with no mark means an inactive call. Activity calls are given as the source filed them. The calls were made as follows: active = growth percent below 10; inactive = the rest.

Test system: MDA-MB-468 breast
Experiment: NCI-60 one-dose screen, 48 h (100 = growth as untreated, 0 = no growth, -100 = all killed)
Conditions: 10 µM unless noted

| SMILES | growth |
| --- | --- |
| Nc1ccccc1NC(=O)c1ccc(CCCC(=O)Nc2ccc(C3CC3N)cc2)cc1 (stereo not given) | -4.41% (active) |
| C[C@H](CCC[C@H](C)OS(=O)(=O)c1ccccc1)OS(=O)(=O)c1ccccc1 | 110% |
| Nc1cc2c3c(cccc3c1)C(=O)N(CCN1CCCC1)C2=O | 40.2% |
| COc1ccc(C/C(C)=C(/c2ccc(OCCN3CCCCCC3)cc2)c2ccc(OC(=O)NCc3ccccc3)cc2)cc1 | 83% |
| COc1cc(C(=O)c2cc(C)c3[nH]c4ccc(C)cc4c3c2C)cc(OC)c1OC | -20.1% (active) |
| COC(=O)c1cccc(NC2=C(Cl)C(=O)c3nc(C)ccc3C2=O)c1 | -71.3% (active) |
| O=C(O)CCCCCCCCCCCCCCC(=O)O | 95.6% |
| Cc1ccc(C)n1-c1ccsc1C(=O)NNC(=O)CCl | 88% |
| O=C1NC(=O)/C(=C/c2ccc(OCc3cc4ccccc4nc3Cl)cc2)S1 | 92% |
| O=c1cc(-c2ccccc2)[nH]c2c1CCCC2 | 39.9% |
| O=S(=O)(NCCCNc1cc(-c2cn(-c3ccccc3)nc2-c2cccc(O)c2)ccn1)c1ccc(Br)cc1 | -27.4% (active) |
| COC(=O)/C=C1\S/C(=N\NC(=O)c2cc3ccc2/C=C\c2ccc(cc2)/C=C\3)N(c2ccccc2)C1=O | -0.388% (active) |
| Cc1ccc(C)c(S(=O)(=O)NC2c3ccccc3Oc3ccccc32)c1 | 85% |
| O=C(N/N=C/c1ccc(F)cc1)c1[nH]c2ccc(I)cc2c1-c1ccccc1 | 17.8% |
| CCN1CCN(Cc2ccc(NC(=O)Nc3nc(-c4cc(OC)c(OC)c(OC)c4)cs3)cc2C(F)(F)F)CC1 | -0.339% (active) |
| COC(=O)Nc1ccc(NC(=O)OC)cc1 | 97.3% |
| COc1ccc(NC(=O)/N=c2\oc3c(OC)cccc3cc2-c2cc3ccccc3[nH]2)cc1 | 61.1% |
| COc1ccc(Oc2nc(Nc3ccc(N4CCOCC4)nc3)ncc2NC(=O)c2cc(OC)cc(OC)c2)cc1 | 82.1% |
| C=CC(=O)NC(=O)Nc1ccccc1Cl | 30.4% |
| CC1(C)CC[C@]2(C(=O)N3CCOCC3)CC[C@]3(C)C(=CC[C@@H]4[C@@]5(C)C/C(=C/c6ccncc6)C(=O)C(C)(C)[C@@H]5CC[C@]43C)[C@@H]2C1 | 3.46% (active) |
| O=C1Nc2ccc(Cl)cc2/C1=C/c1cccs1 | -4.25% (active) |
| COc1ccc(-c2nn(-c3cccc(NC(=O)c4ccc(Cl)c(Cl)c4)c3)cc2-c2ccncc2)cc1Cl | 73.3% |
| CC(O)(CC(=O)CC(=O)c1ccccc1)c1ccccc1 (stereo not given) | 94.9% and 101% |
| C[n+]1c(/C=C/c2c(O)ccc3ccccc23)ccc2ccccc21 | -16.1% (active) |
| COc1cc(-c2nc(SCC(=O)Nc3ccc(C(C)=O)cc3)[nH]c(=O)c2C#N)cc(OC)c1OC | -12.8% (active) |
